Data on ten compounds can be found in PubChem BioAssay.

A short description of test [1]: inhibitors of TNFa-induced NFkB p65 translocation, primary screen, imaging, HUVEC, MLSMR starter and 10KST1 sets (AID 438;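 active = inhibition above 20% together with a positive visual image hit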;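 note: compound added about 3h40 before a 20 min TNFalpha stimulation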;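 for inhibition: signal is the nuclear over cytoplasmic p65 intensity ratio per well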). Particulars: HUVEC TNFa-induced p65 nuclear translocation; cell count: measured here: nuclei count (cytotoxicity indicator), at 2.08 µM; inhibition: at 2 µM, stronger effect = higher value, 0% TNFa-plus-vehicle, 100% no-TNFa wells.
A short description of test [2]: reduction of polyQ htt aggregates in cells – imaging, exon1htt(103Q)mCFP cells, high-content imaging, primary screen (AID 483;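 active = visual image review flags a hit and inhibition of aggregation exceeds 20%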;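 note: compound exposure lasted 3 days before fixation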;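 for nuclei count: percent of the per-plate median nuclei count of sample wells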). To be noted: exon1htt(103Q)mCFP cell line, aggregate imaging, at 2 µM; inhibition of aggregation: stronger effect = higher value; nuclei count: measured here: cell count, toxicity.
Test [3] in a line: endothelial E-selectin expression blockers – imaging, HUVEC, immunofluorescence, MLSMR starter and 10KST1 sets, primary screen (AID 487;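 active = visually confirmed hit in the image check and inhibition above 20%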;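 for inhibition: signal is fraction of cell area covered by stained E-selectin grains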;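 for nuclei count: 100% = median nuclei count of all wells on the same plate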). Particulars: HUVEC TNFalpha-induced E-selectin immunofluorescence imaging, at 2 µM; inhibition: stronger effect = higher value; nuclei count: measured here: cell number, toxicity.
Test [4] deals with Voltage-gated potassium channel subunit beta-2 (Rattus norvegicus) (UniProt P62483). In words: inhibitors of rat Kvbeta2 reductase activity – biochemical, NADPH fluorescence, primary screen (AID 622;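 active = fluorescence slope higher than the sample average by over 3 SD, cut at about -0.22 in these data, passing the limit was not always enough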;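 note: slope of raw intensity against log time taken from 70 to 1610 s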). To be noted: recombinant KvBeta, 4-cyanobenzaldehyde reduction, at 10 µM, stronger effect = higher value.
For test [5] the target is unchanged. In words: enhancers of rat Kvbeta2 NADPH turnover – biochemical, NADPH fluorescence, primary screen (AID 623).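 Note: fluorescence intensity change per second fitted from 20 to 320 s.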 Particulars: Recombinant KvBeta, NADPH fluorescence decrease slope, 10 min; at 10 µM; stronger effect = lower value.
Test [6] concerns the target Alpha-2C adrenergic receptor (Homo sapiens) (UniProt P18825). In words: compounds altering alpha2C-coupled GIRK flux – cell-based, HEK293 alpha2C/GIRK1/2, thallium flux, primary screen (AID 624;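 active = fluorescence slope after compound addition differing from the mean of all screened samples at 99.7% confidence, in either direction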;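 note: slope of fluorescence ratio to pre-addition baseline per second over 15 to 24 s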). Particulars: thallium flux BTC fluorescence, at 10 µM, actives lie on both sides.
Test [7] in a line: blockers of RIG-like receptor reporter activation – cell-based, Sendai virus stimulus, luciferase, 10K MLSCN set, TLR/RLR signaling modifier project, primary screen (AID 602276;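 active = inhibition at or above 50% at 10 µM; inactive = inhibition below 50%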;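 note: firefly luciferase from ISG56 promoter only with Renilla not read in this screen; 0% = Sendai virus plus DMSO and 100% = medium plus DMSO without virus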). Particulars: HEK293 RL24 IRF3 luciferase reporter, at 10 µM, stronger effect = higher value. In general terms: In a reporter assay the amount or activity of a reporter protein is the signal.
Test [8] in a line: TLR3 IRF3 reporter activation blockers – cell-based, poly I:C stimulus, luciferase, 10K MLSCN set, primary screen (AID 602277;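 active = inhibition of the reporter signal at or above 50%; inactive = inhibition below 50%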). Particulars: HEK293-TLR3 RL24 IRF3 luciferase reporter, at 10 µM, stronger effect = higher value.

SMILES strings stand for the structures. Calls of active or inactive are those of the source.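 Rule for the calls, unless noted: active = NADPH fluorescence slope more negative than the mean of all samples by about 3 SD, 99.7% confidence; inactive = the rest.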

Sequence of Voltage-gated potassium channel subunit beta-2 (Rattus norvegicus) (P62483 whole entry, looked up): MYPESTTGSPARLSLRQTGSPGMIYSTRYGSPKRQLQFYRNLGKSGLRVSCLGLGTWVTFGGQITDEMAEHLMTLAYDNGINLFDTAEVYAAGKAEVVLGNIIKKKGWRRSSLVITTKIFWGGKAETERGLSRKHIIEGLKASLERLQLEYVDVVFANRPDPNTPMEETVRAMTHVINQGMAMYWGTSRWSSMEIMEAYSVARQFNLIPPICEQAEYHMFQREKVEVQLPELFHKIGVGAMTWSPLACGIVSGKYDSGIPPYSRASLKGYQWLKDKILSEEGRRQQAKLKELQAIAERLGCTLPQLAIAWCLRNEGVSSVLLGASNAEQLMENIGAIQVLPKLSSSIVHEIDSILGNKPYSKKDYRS
Sequence of Alpha-2C adrenergic receptor (Homo sapiens) (P18825 whole entry, looked up): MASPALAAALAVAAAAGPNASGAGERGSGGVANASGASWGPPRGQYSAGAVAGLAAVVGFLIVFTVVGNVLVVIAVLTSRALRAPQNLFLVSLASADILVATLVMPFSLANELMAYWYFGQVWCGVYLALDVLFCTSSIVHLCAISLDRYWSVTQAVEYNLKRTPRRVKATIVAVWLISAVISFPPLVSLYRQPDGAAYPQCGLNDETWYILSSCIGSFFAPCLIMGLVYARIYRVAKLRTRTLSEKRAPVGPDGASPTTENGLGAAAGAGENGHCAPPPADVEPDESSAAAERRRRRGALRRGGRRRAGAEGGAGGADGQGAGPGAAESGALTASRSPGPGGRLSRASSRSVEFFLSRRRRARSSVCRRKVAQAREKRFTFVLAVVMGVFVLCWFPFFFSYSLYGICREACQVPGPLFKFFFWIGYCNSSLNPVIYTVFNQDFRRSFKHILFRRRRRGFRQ

Usually inhibition stands for the drop in the measured response relative to a control, in per cent. With `CC1CN(C(=O)c2cc3cc(Cl)cc(Cl)c3oc2=O)CC(C)O1` (stereo not given), the cell count in test [1] stood at 365. The inhibition in test [1] is 5.6% (inactive); in test [3], -24.5% (inactive); in test [7] it was 11.6% (inactive); in test [8], 23.5% (inactive). Also, the inhibition of aggregation in test [2] was 1% (inactive). Besides, the nuclei count is 104% in test [2] and 100% in test [3]. Also, the fluorescence slope in test [4] is -0.474 (inactive). Moreover, the NADPH fluorescence slope in test [5] is -4.7e-06 (inactive). The slope in test [6] is 0.00693 (inactive).

`CCCCOc1ccc(C2C3CN(C(=O)OCC)CC=C3C(C#N)=C(N)C2(C#N)C#N)cc1OC` (stereo not given): the cell count in test [1] was determined as 645. Also, the inhibition in test [1] was -26.7% (inactive); in test [3], -44.7% (inactive); in test [7], 14.6% (inactive); in test [8], 19.7% (inactive). Further, the inhibition of aggregation in test [2] is -9.8% (inactive). For the same compound, the results for the nuclei count in test [2] and in test [3] were 106% and 115%, respectively. For the same compound, in test [4], the fluorescence slope is -0.476 (inactive). Further, the NADPH fluorescence slope in test [5] is -2.9e-05 (inactive). Also, the slope in test [6] was 0.0065 (inactive).

In the case of `Cc1ccc(N2CCN(C(=O)c3ccccc3)CC2)c(C)c1`, in test [1], the cell count was found to be 484. Moreover, the inhibition is -0.5% (inactive) in test [1], -70.1% (inactive) in test [3], 12% (inactive) in test [7] and 0.924% (inactive) in test [8]. The inhibition of aggregation in test [2] was 1.9% (inactive). Also, the results for the nuclei count in test [2] and in test [3] were 100% and 106%, respectively. For the same compound, the fluorescence slope in test [4] was -0.413 (inactive). The NADPH fluorescence slope in test [5] is -6.4e-05 (inactive). The slope in test [6] was 0.00418 (inactive).

`COc1ccc(-n2c(Cc3cccn3C)nnc2SCC(=O)Nc2cccc(C)c2C)cc1`: the cell count in test [1] was determined as 816. Moreover, the inhibition in test [1] was 4.6% (inactive); in test [3] it was -26.4% (inactive); in test [7], 0.797% (inactive); in test [8], 27.3% (inactive). For the same compound, the inhibition of aggregation in test [2] was 4.2% (inactive). Moreover, the nuclei count came out at 105% in test [2] and 110% in test [3]. The fluorescence slope in test [4] was -0.596 (inactive). Also, the NADPH fluorescence slope in test [5] is -4.5e-06 (inactive). In addition, in test [6], the slope was 0.00595 (inactive).

As to `COc1cccc(N2CCN(C(=O)C3C4C=CC5(CN(Cc6ccccc6Cl)C(=O)C35)O4)CC2)c1` (stereo not given), the cell count in test [1] came to 606. The inhibition was -11.6% (inactive) in test [1], -66.5% (inactive) in test [3], -0.268% (inactive) in test [7] and 13.1% (inactive) in test [8]. For the same compound, the inhibition of aggregation in test [2] was -3% (inactive). The nuclei count is 58.2% in test [2] and 123% in test [3]. The fluorescence slope in test [4] was -0.402 (inactive). The NADPH fluorescence slope in test [5] is -3.2e-05 (inactive). Moreover, the slope in test [6] is 0.00266 (inactive).

On to `COc1ccc2c(CC(=O)Nc3ccc(OC)c(NS(=O)(=O)c4ccc(F)cc4)c3)coc2c1`, for which the cell count in test [1] is 403. Further, the inhibition is -1.4% (inactive) in test [1], -29.3% (inactive) in test [3], 9% (inactive) in test [7] and 18.5% (inactive) in test [8]. In addition, the inhibition of aggregation in test [2] is 2.9% (inactive). For the same compound, the nuclei count is 116% in test [2] and 100% in test [3]. The fluorescence slope in test [4] was -0.275 (inactive). Moreover, the NADPH fluorescence slope in test [5] was -8.3e-06 (inactive). Further, the slope in test [6] was 0.00715 (inactive).

On to `Cn1c(=O)c2c(nc(NCCCO)n2CCc2ccccc2)n(C)c1=O`, for which the cell count in test [1] was determined as 422. In addition, the inhibition in test [1] is 9.7% (inactive); in test [3] it was -27.9% (inactive); in test [7] it was -9.22% (inactive); in test [8], 4.62% (inactive). In test [2], the inhibition of aggregation was -11.3% (inactive). Moreover, the nuclei count in test [2] worked out at 105%; in test [3], 103%. Also, the fluorescence slope in test [4] is -0.506 (inactive). Besides, the NADPH fluorescence slope in test [5] was 4.3e-05 (inactive). In addition, the slope in test [6] is 0.00351 (inactive).

As for `O=C(CCCC(=O)OCC(=O)NC1CCCC1)Nc1ccccn1`, the cell count in test [1] is 463. Further, the inhibition in test [1] was 2.6% (inactive); in test [3], -130% (inactive); in test [7] it was 14% (inactive); in test [8], 17.5% (inactive). The inhibition of aggregation in test [2] is 1.1% (inactive). The nuclei count in test [2] amounted to 113%; in test [3] it was 179%. Besides, the fluorescence slope in test [4] was -0.6 (inactive). For the same compound, the NADPH fluorescence slope in test [5] was -4.5e-05 (inactive). In addition, the slope in test [6] is 0.00354 (inactive).

With `NC(=O)c1sc2nc3c(c(-c4ccco4)c2c1N)CCC3`, the cell count in test [1] is 365. Further, the inhibition in test [1] was 5.8% (inactive); in test [3] it was -32.2% (inactive); in test [7] it was 16.4% (inactive); in test [8], -2.19% (inactive). Further, the inhibition of aggregation in test [2] is 1.6% (inactive). Further, the nuclei count is 87.8% in test [2] and 121% in test [3]. The fluorescence slope in test [4] was -0.366 (inactive). Also, the NADPH fluorescence slope in test [5] is -6.5e-05 (inactive). Moreover, in test [6], the slope was 0.00352 (inactive).

Consider `CCc1nnc(NC(=O)c2cc3c(s2)CCCCC3)s1`, for which the cell count in test [1] was determined as 662. Besides, the inhibition in test [1] is 4.4% (inactive); in test [3] it was -89.1% (inactive); in test [7], -50.8% (inactive); in test [8] it was -103% (inactive). Further, the inhibition of aggregation in test [2] is 4.1% (inactive). In addition, the results for the nuclei count in test [2] and in test [3] were 131% and 108%, respectively. For the same compound, in test [4], the fluorescence slope was -0.406 (inactive). Also, the NADPH fluorescence slope in test [5] was -0.000125 (inactive). The slope in test [6] is 0.00621 (inactive).
